Results published in PubChem BioAssay.
Activity calls are given as the source filed them.

Tests used:
[1] = binders of probe aFSTL3 on microarray, primary screen, stem cell growth factor project, biochemical, small-molecule microarray, fluorescence 635/667 (AID 1064); conditions: higher = more signal;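 note: measures binding of the biotinylated anti-FSTL3 antibody to printed compounds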
[2] = binders from COS7 lysate, DM2A8 probe, primary screen, torsin A project, cell lysate, small-molecule microarray, fluorescence 635/667 (AID 1065); conditions: higher = more signal, COS7 lysate expressing mutant human TOR1A
[3] = binders of probe aFGF2 on microarray, primary screen, stem cell growth factor project, biochemical, small-molecule microarray, fluorescence 635/667 (AID 1067); conditions: higher = more signal;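 note: measures binding of biotinylated aFGF2 protein to printed compounds on slides; z-score merges feature fluorescence and signal-to-noise across triplicate slides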
[4] = binders of probe aFGF10 on microarray, primary screen, stem cell growth factor project, biochemical, small-molecule microarray, fluorescence 635/667 (AID 1071); conditions: higher = more signal;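 note: score merges 667 nm spot intensity and signal to noise from triplicate slides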
[5] = molecular target: Neurogenic locus notch homolog protein 2 (Homo sapiens) (UniProt Q04721); assay: Notch2 binders on small-molecule microarrays, primary screen, biochemical, small-molecule microarray, 635 nm fluorescence, stem cell growth factors (AID 1073); conditions: Notch2 binding, higher = more signal
[6] = molecular target: Pro-neuregulin-1, membrane-bound isoform (Homo sapiens) (UniProt Q02297); assay: NRG1 binders on small-molecule microarrays, primary screen, psychiatric disease protein project, biochemical, small-molecule microarray, fluorescence 635/667 (AID 1075); conditions: NRG1 binding, 635 nm fluorescence, higher = more signal;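 note: score combines 667 nm spot fluorescence with signal to noise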
[7] = tested on: Neuregulin-1 EGF-like domain; assay: binders of neuregulin-1 EGF-like domain, primary screen, biochemical, small-molecule microarray, 635 nm fluorescence (AID 1081); conditions: small-molecule microarray binding, higher = more signal;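 note: binding of the protein to compounds printed on small-molecule microarray slides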
[8] = FRG1 promoter luciferase signal modulators, primary screen, FRG1 inhibition for FSHD, cell-based, C2C12 myotubes, firefly/Renilla luciferase, luminescence (AID 1084); conditions: higher = more signal, called active from +8 up or from −8 down
[9] = binders of probe aFST on microarray, primary screen, stem cell growth factor project, biochemical, small-molecule microarray, fluorescence 635/667 (AID 1086); conditions: higher = more signal;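 note: score merges 667 nm fluorescence with signal-to-noise of each printed compound spot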
[10] = binders of probe aHhip on microarray, primary screen, stem cell growth factor project, biochemical, small-molecule microarray, fluorescence 635/667 (AID 1087); conditions: higher = more signal;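 note: score merges spot fluorescence at 667nm with spot signal to noise ratio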
[11] = tested on: PRMT1 (protein arginine N-methyltransferase 1); assay: PRMT1 binders on small-molecule microarrays, primary screen, biochemical, small-molecule microarray, 635 nm fluorescence (AID 1088); conditions: small-molecule microarray binding, higher = more signal;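 note: binding of Prmt1 protein to compounds spotted on small-molecule microarray slides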
[12] = yeast growth modulation, basal conditions, primary screen, YJM789 clinical isolate, OD600, 24 h (AID 1089);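 note: growth of clinical yeast isolate S. cerevisiae YJM 789 seeded 1000 cells per well; test concentration not given here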; conditions: S. cerevisiae YJM789 growth, higher = more signal, called active from +8 up or from −8 down
[13] = fission yeast growth modulation, primary screen, strain 972, OD600, 24 h, no modulator (AID 1090);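 note: basal condition with compound alone and no growth modifier present; test concentration not given here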; conditions: S. pombe 972 growth, higher = more signal, called active from +8 up or from −8 down
[14] = S. cerevisiae growth modulation with rapamycin, primary screen, strain BY4716, OD600, 96 h (AID 1091); conditions: higher = more signal, called active from +8 up or from −8 down; note: test concentration not given here
[15] = molecular target: Torsin-1A-interacting protein 2 (Homo sapiens) (UniProt Q8NFQ8); assay: LULL1 binders on small-molecule microarray, primary screen, cell lysate, human LULL1 lysate, 635/667 nm fluorescence (AID 1092); conditions: hLULL1 lysate binding, 635 nm fluorescence, higher = more signal;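 note: probe is lysate of COS7 cells overexpressing human LULL1; score merges per-feature 667 nm fluorescence with signal-to-noise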
[16] = E. coli growth modulation, two-sided OD650, primary screen, E. coli filamentation project, strain DRC41, 24 h (AID 1093); conditions: OD650, 24 h, higher = more signal, called active from +8 up or from −8 down;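 note: MC1000 strain lacking acrAB efflux and sulA so SOS filamentation is blocked; test concentration not given here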
[17] = small-molecule microarray binders of probe aLefty2, primary screen, biochemical, biotinylated probe, 635/667 nm fluorescence (AID 1094); conditions: higher = more signal;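 note: score merges spot fluorescence near 667 nm with spot signal-to-noise ratio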
[18] = tested on: Noggin (protein binding on small-molecule microarray); assay: Noggin binders on small-molecule microarray, primary screen, biochemical, 635/667 nm fluorescence (AID 1095); conditions: 635 nm fluorescence, higher = more signal;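 note: score merges 667 nm feature fluorescence with signal to noise over triplicate slides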
[19] = molecular target: Neurogenic locus notch homolog protein 3 (Homo sapiens) (UniProt Q9UM47); assay: NOTCH3 binders on small-molecule microarray, primary screen, biochemical, 635/667 nm fluorescence (AID 1096); conditions: NOTCH3 binding, 635 nm fluorescence, higher = more signal
[20] = small-molecule microarray binders of probe aEGFR, primary screen, biochemical, biotinylated probe, 635/667 nm fluorescence (AID 1097); conditions: higher = more signal;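 note: probe is a biotinylated anti-EGFR antibody binding compounds printed on slides; score combines fluorescence near 667 nm and signal to noise of each spot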

Neurogenic locus notch homolog protein 2 (Homo sapiens), sequence (Q04721 whole entry, looked up, canonical isoform): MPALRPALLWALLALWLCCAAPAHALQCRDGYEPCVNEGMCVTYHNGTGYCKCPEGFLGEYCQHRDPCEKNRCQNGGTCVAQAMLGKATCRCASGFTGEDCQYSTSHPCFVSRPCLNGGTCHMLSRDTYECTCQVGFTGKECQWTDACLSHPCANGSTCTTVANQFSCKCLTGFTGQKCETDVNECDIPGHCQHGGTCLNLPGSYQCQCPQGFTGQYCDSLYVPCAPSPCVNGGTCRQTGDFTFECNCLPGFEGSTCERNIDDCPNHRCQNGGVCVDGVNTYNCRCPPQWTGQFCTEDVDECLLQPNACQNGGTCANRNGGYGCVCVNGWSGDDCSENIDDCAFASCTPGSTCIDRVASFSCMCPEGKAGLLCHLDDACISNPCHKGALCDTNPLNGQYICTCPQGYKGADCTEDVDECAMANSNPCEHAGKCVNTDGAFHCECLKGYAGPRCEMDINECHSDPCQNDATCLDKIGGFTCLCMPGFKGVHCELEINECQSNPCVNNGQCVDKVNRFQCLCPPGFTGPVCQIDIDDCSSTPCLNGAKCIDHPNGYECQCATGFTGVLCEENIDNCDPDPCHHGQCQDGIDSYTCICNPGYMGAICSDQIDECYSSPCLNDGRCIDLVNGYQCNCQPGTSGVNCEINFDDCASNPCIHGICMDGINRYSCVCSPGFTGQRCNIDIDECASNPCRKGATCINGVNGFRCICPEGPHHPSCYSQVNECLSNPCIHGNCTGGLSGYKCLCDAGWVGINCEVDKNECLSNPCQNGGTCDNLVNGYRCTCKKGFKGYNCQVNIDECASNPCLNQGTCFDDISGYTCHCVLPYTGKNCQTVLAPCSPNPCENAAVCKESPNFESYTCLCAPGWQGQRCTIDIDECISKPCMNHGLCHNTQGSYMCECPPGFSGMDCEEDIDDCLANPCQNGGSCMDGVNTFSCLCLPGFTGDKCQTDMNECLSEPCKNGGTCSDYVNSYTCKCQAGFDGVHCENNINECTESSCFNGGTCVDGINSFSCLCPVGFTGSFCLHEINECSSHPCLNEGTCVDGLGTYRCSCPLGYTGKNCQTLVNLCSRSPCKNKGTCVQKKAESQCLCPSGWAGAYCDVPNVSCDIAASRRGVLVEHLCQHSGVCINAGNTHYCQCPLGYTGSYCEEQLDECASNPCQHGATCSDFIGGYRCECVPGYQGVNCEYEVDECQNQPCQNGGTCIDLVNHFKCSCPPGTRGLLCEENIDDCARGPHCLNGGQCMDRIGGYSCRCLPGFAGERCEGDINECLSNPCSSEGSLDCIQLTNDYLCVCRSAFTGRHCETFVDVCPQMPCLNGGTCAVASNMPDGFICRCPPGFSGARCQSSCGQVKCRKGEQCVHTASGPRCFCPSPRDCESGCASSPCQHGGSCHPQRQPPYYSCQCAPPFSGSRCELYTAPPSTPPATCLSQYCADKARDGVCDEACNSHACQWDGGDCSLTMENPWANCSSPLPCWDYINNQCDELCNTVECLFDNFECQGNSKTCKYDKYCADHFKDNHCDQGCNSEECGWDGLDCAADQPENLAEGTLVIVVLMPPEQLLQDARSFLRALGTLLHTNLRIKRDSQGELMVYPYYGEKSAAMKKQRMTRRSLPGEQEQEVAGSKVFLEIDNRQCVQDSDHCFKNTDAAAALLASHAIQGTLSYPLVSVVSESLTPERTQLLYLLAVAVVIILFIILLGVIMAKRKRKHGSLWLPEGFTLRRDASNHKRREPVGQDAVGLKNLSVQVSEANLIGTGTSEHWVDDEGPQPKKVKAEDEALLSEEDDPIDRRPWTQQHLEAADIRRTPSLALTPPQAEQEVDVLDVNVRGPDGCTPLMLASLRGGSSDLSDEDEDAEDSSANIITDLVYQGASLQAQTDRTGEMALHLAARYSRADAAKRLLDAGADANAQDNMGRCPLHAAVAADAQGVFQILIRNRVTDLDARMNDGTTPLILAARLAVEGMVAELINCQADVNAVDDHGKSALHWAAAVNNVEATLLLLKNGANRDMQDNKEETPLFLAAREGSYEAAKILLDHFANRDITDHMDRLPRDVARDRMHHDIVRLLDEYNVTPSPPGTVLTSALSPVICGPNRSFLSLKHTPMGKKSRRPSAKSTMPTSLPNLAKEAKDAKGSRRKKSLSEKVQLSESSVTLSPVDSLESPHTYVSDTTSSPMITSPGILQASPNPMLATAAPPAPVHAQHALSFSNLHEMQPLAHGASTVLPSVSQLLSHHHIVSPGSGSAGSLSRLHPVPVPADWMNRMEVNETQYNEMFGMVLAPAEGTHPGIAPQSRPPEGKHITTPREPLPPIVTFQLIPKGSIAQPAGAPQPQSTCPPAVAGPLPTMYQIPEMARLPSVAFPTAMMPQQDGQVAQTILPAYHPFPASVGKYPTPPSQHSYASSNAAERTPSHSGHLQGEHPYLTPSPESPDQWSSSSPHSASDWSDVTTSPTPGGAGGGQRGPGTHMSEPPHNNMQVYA
Torsin-1A-interacting protein 2 (Homo sapiens), sequence (Q8NFQ8 whole entry, looked up): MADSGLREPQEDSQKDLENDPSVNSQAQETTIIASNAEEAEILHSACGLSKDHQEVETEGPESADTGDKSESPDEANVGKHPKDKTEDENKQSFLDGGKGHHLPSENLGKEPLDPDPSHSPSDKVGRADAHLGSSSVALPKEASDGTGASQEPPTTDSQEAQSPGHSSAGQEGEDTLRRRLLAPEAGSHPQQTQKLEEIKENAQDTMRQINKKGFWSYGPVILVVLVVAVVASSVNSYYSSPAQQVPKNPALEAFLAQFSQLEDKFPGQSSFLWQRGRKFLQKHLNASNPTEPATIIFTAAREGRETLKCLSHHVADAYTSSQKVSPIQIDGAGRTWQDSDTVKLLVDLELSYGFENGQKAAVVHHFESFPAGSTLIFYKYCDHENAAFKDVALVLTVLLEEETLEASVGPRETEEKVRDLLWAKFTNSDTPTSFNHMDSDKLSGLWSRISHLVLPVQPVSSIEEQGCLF
Pro-neuregulin-1, membrane-bound isoform (Homo sapiens), sequence (Q02297 whole entry, looked up, the tested form may be a part, canonical isoform): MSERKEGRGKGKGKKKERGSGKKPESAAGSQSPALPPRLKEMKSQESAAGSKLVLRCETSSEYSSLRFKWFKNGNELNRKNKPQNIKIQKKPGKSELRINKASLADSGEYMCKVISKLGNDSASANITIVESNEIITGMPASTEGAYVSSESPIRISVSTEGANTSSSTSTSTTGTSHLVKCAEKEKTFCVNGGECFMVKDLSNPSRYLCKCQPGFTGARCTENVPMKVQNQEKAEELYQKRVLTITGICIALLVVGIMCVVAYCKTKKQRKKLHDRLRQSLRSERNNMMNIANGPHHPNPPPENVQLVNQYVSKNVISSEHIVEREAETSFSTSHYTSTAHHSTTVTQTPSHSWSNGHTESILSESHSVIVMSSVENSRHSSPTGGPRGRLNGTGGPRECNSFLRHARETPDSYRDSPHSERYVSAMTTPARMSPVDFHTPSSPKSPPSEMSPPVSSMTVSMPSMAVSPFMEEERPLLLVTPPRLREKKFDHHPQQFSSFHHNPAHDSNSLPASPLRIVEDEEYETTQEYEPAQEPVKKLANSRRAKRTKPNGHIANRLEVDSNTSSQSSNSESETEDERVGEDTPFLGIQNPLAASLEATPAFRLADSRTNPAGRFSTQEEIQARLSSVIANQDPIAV

SMILES | composite z-score [1] | composite z-score [2] | composite z-score [3] | composite z-score [4] | composite z-score [5] | composite z-score [6] | composite z-score [7] | z-score [8] | composite z-score [9] | composite z-score [10] | composite z-score [11] | z-score [12] | z-score [13] | z-score [14] | composite z-score [15] | z-score [16] | composite z-score [17] | composite z-score [18] | composite z-score [19] | composite z-score [20]
COC(=O)c1c2oc(c1C(=O)OC)C(=O)N[C@@H](C(C)C)Cn1cc(nn1)C1(CCCCC1)NC(=O)N[C@H](CO)CC2 | -0.458 | 0.104 | -0.124 | 0.471 | -0.178 | 0.356 | 0.859 | -0.965 (inactive) | -0.0464 | 0.0881 | 0.523 | -0.301 (inactive) | -0.772 (inactive) | -0.538 (inactive) | 1.41 | 1.29 (inactive) | -0.116 | 1.59 | 0.171 | -0.163
C=CCC(OC(C)=O)[C@@H]1[C@@H](N(Cc2ccc(-c3ccccc3)cc2)C(=O)Cc2ccc(F)cc2)c2cc(OCCCO)ccc2N1C(=O)c1ccc2ccccc2c1 (stereo not given in full) | -0.313 | 0.273 | -0.0222 | -0.0326 | 0.166 | -0.158 | -0.31 | 0.375 (inactive) | 0.0263 | -0.226 | 0.688 | 0.245 (inactive) | 0.135 (inactive) | 0.14 (inactive) | 0.437 | 0.0919 (inactive) | 0.0002 | 0.289 | 0.147 | -0.109
COc1cc2c(cc1O)C(c1cccs1)N(Cc1cccc(OC(F)(F)F)c1)CC2 (stereo not given) | 0.0011 | 0.61 | -0.114 | -0.0012 | 0.192 | 1.39 | 0.774 | -0.79 (inactive) | -0.146 | -0.164 | 1.46 | -2.16 (inactive) | -8.15 (active) | -2.63 (inactive) | 2.1 | -0.878 (inactive) | -0.0785 | -0.648 | 0.108 | -0.139
CCCC(=O)N(CCc1c[nH]c2ccccc12)[C@@H]1CC(C(=O)NCCO)=C[C@H](Oc2c(I)cc(CO)cc2OC)[C@H]1O | -0.279 | 0.809 | -0.0692 | 0.187 | -0.11 | -0.0724 | 0.315 | -0.667 (inactive) | -0.0945 | -0.214 | 0.234 | 0.5 (inactive) | -0.713 (inactive) | -0.241 (inactive) | 1.42 | 1.55 (inactive) | -0.157 | 0.259 | -0.0693 | -0.0708
C#CCOc1ccc(C[C@@H](C(=O)OC)N(CC#C)[C@@H](/C=C/C2CC2)[C@H](O)Cc2ccccc2)cc1 | 0.282 | -1 | -0.198 | -0.207 | -1.12 | -0.294 | -0.0146 | -4.34 (inactive) | -0.353 | -0.0994 | -0.828 | 0.591 (inactive) | 0.027 (inactive) | 1.29 (inactive) | -0.361 | -0.914 (inactive) | -0.0561 | -0.446 | -0.384 | -0.312
C=CCOC(=O)[C@H]1[C@@H]2C(=O)O[C@@H](c3ccccc3)[C@@H](c3ccccc3)N2[C@@H](c2ccc(OCCOC(=O)[C@@H]3C[C@@H]4C(=O)N5CCC[C@H]5C(=O)N4[C@@H]3c3cccc(OCCO)c3)cc2)[C@]12C(=O)Nc1ccc(I)cc12 | -0.34 | 1.19 | -0.104 | 0.397 | 0.373 | 1.05 | 1.31 | 0.984 (inactive) | 0.447 | -0.12 | 1.56 | 0.151 (inactive) | 1.04 (inactive) | 2.23 (inactive) | 2.09 | -0.443 (inactive) | -0.117 | 1.86 | 1.08 | 0.0032
